{
  "source": "ChEMBL document CHEMBL4513216",
  "about": "“Probing the Open Global Health Chemical Diversity Library for Multistage-Active Starting Points for Next-Generation Antimalarials” (ACS Infect Dis, 2020)",
  "note": "The whole screen tested about 69,000 compounds, of which about 8,600 (12%) showed an effect of 50% or more. The sample as a whole holds a higher share of strong results than the screen did.",
  "data": [
    {"system": "Plasmodium berghei", "assay": "Screen against P. berghei liver stage (PbLuc), transformed with Luciferase, at 10uM", "format": "functional, HepG2", "settings": "tested at 10 uM", "units": {"INHIBITION": "%"}, "values": [
      {"smiles": "CC1CCc2n[nH]c(C(=O)NCCCc3ccco3)c2C1", "note": "(centres undefined)", "INHIBITION": 6.32},
      {"smiles": "COc1ncccc1CNC1CCc2c(ccc(=O)n2CC2CC2)C1", "note": "(centres undefined)", "INHIBITION": 55.7},
      {"smiles": "COc1cc2c(cc1CCC(=O)O)CCC2", "INHIBITION": -5.7},
      {"smiles": "Fc1cnc(N2CCCn3c(nnc3Cn3ccnc3)C2)nc1", "INHIBITION": -68},
      {"smiles": "Nc1cc(N2CCC(c3cc(Cc4ccccc4)n[nH]3)CC2)ccn1", "INHIBITION": 75.4},
      {"smiles": "Cc1ccc(CN2CCc3ncnc(-c4cccnc4)c3CC2)o1", "INHIBITION": 13.7},
      {"smiles": "CCN1C(=O)CCC12CCC(NC(=O)NCc1cccnc1)CC2", "note": "(centres undefined)", "INHIBITION": 25.8},
      {"smiles": "Cc1cnc(N2CCOC3(CCCN(CC(=O)N(C)C)C3)C2)nc1", "note": "(centres undefined)", "INHIBITION": -29.8},
      {"smiles": "CCN(CC)C(=O)N1CCOCC1c1c(C)nn(C)c1C", "note": "(centres undefined)", "INHIBITION": 10.7},
      {"smiles": "CCn1cnnc1C1CCN(C(=O)c2cccc(N(C)C)c2)CC1", "INHIBITION": 39.7},
      {"smiles": "CCCNC(=O)N1CCC(c2nnc(Cn3cccn3)n2C2CC2)CC1", "INHIBITION": -50.7},
      {"smiles": "Cc1nnc([C@@H]2CC[C@@H]3[C@@H](CCN3CC3CCOCC3)O2)o1", "INHIBITION": -13.7},
      {"smiles": "CCc1nc(C2CCCN2C(=O)c2cnns2)no1", "note": "(centres undefined)", "INHIBITION": 29.765},
      {"smiles": "COc1ccc(CN2C[C@@H]3C[C@H](C(=O)Nc4cccnc4)[C@H](C2)O3)cc1", "INHIBITION": 28.7},
      {"smiles": "Cc1noc(C)c1CN1CCCC1c1c(C)nn(C)c1Cl", "note": "(centres undefined)", "INHIBITION": -16},
      {"smiles": "CCN(CC)C(=O)CCc1c(C)nc2cc(O)nn2c1C", "INHIBITION": 34.7},
      {"smiles": "CSCc1cc(F)ccc1CNCc1ccncc1", "INHIBITION": 24.2},
      {"smiles": "O=C(Nc1ccccn1)c1csc(NC2CCCC2)n1", "INHIBITION": -32.8},
      {"smiles": "CCOc1ccc(Cl)c(C(=O)N2CCCSCC2)n1", "INHIBITION": 18.2},
      {"smiles": "CCNC(=O)c1cc2n(n1)CCCO2", "INHIBITION": 9.41},
      {"smiles": "Cc1nc(-c2ccc(S(=O)(=O)N3CCC4(CC3)OCCO4)cc2)co1", "INHIBITION": 48.4},
      {"smiles": "O=C(c1ncn2c1CNS(=O)(=O)c1ccccc1-2)N1CCCCC1", "INHIBITION": 7.24},
      {"smiles": "COc1ccc(-n2cnnc2SCCC#N)cn1", "INHIBITION": 33.4},
      {"smiles": "COCCNC(=O)c1ccnn1-c1ccc2ccccn12", "INHIBITION": 39.3},
      {"smiles": "Cc1ccc(C(=O)NS(C)(=O)=O)cc1-n1cccc1", "INHIBITION": 5.23},
      {"smiles": "CC(=O)NCC1CCN(C(=O)NCCc2ccc(Cl)s2)CC1", "INHIBITION": 13.3},
      {"smiles": "NC(=O)c1cc2c(nc1N)CCN(C(=O)C1CCCCC1)C2", "INHIBITION": 62.9},
      {"smiles": "Fc1ccc(CN2CCCn3cnc(COCC4CC4)c3C2)cc1", "INHIBITION": 45.8},
      {"smiles": "O=C(c1cscn1)N1CCC2(CCN(Cc3cccs3)CC2)C1", "INHIBITION": -5.12}
    ]}
  ]
}
